# An excerpt weighted towards active compounds, which were near 4% of everything screened.
# Mtb betalactam – beta-lactam sensitization of Mtb H37Rv | AID 434955 | inhibition, % at 25 µM | 0.27% of 330,000 active | M. tuberculosis H37Rv growth with meropenem, percent inhibition; call rule not given here;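 note: growth measured after seven days incubation then overnight dye step; 0% = bacteria only wells and 100% = bacteria with antibiotic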
# MazF activator – MazEF (E. coli) toxin RNase activation; P0AE70; FAM/BHQ RNA-DNA oligo cleavage fluorescence, 5 h; activation, % at 20 µM; 0.32% of 350,000 active; in the data active = activation above about 50%
# CCHFV vOTU inh – blocks the CCHF virus ovarian tumor domain protease | CCHFV vOTU protease, Pep-AMC fluorescence | inhibition, % at 11.5 µM | 0.55% of 370,000 active | AID 651958; note: 0% = vehicle wells with enzyme and 100% = no enzyme wells
# Mtb FBA inh – Mtb fructose-bisphosphate aldolase inhibition; AID 588726; 2.3% of 360,000 active; inhibition, % at 1 µM; purified M. tuberculosis FBA, fluorescence read-out; in the data active = inhibition above about 27%;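 note: 0% = vehicle and 100% = reference inhibitor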
# Target sequence (P9WQA3 whole entry, looked up): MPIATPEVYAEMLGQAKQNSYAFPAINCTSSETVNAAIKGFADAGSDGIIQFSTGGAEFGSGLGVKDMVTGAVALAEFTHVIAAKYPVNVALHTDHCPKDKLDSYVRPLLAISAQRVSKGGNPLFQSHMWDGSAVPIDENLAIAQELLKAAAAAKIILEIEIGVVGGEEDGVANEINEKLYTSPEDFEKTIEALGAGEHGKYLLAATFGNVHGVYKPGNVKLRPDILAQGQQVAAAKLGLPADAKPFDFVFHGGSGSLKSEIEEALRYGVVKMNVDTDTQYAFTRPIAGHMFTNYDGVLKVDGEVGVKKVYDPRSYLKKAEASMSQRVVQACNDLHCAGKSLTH
# GDH-TPI counter – inhibits GDH-TPI coupling enzymes, artifact for Mtb FBA screen | inhibition, % at 4.8 µM | 1.2% of 360,000 active | GDH-TPI coupled enzyme counterscreen, NADH absorbance;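 note: 0% = DMSO wells and 100% = wells lacking the enzyme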
# * hit, by the source's call; ? = inconclusive; . = no result given; + = active, no number. Cut-off read from the data, not from the text of the source, unless noted: active = inhibition above about 30%; inactive = the rest.
SMILES,Mtb betalactam,MazF activator,CCHFV vOTU inh,Mtb FBA inh,GDH-TPI counter
N#CCC[C@@H]1CC[C@]2(CCCN(C(=O)c3ccco3)C2)O1,.,.,5,.,.
N#Cc1ccc(NC(=O)OC2CCC23CCC(c2ccccc2)CC3)cc1 (centres undefined),.,.,9,.,.
CN(C)c1cc(NC(=O)CN2CCCC2)c2ccccc2n1,-3,-13,11,17,4
CC(C)N1CCN(Cc2cc3c(cc2Cl)OCO3)CC1CCO (centres undefined),4,83*,6,2,-5
Cc1c(OC(C(=O)O)c2ccccc2)ccc2c3c(c(=O)oc12)CCC3 (centres undefined),.,2,14,7,1
COc1cc(C#Cc2ccc3cc(CCO)oc(=O)c3c2)cc(OC)c1,-11,26,23,23,36*
NS(=O)(=O)c1ccc(N2N=C(c3ccccc3)CC2c2ccc(Br)cc2)cc1 (centres undefined),.,.,-72,187*,9
C[C@@H]1CCN(C2CC2)S(=O)(=O)c2c(cccc2N2CC[C@H](N(C)C)C2)O1,.,.,12,.,.
COc1ccc(CN2C(C(=O)NCC(C)C)CSCCS2(=O)=O)cc1 (centres undefined),.,.,-3,.,.
CCCCCCCCN1C(=O)[C@@H](CC(=O)N2CCOCC2)C[C@@]2(C(=O)OC)C1=C[C@H](C(C)C)O[C@@H]2C1CC1,.,.,23,.,.
COc1cccc2cc(-c3ccccc3)c(=O)oc12,1,1,6,3,-1
CCOC(=O)N/N=C/c1ccc(N(CC)CC)cc1O,-9,-3,11,1,41*
CNc1ccccc1C(=O)OC(C)C(=O)Nc1ccc(Cl)cn1 (centres undefined),?,1,-46,112*,22
Cc1[nH]c2ccccc2c1C(=O)/C=C/c1ccccc1Cl,-2,51*,8,-8,7
COc1ccc2nc3oc(C(=O)N4CCN(c5ccccc5F)CC4)cc3cc2c1,-4,5,12,7,6
CCN1C(C)=C(C)S/C1=C1\SC(=S)N(C2CCCCC2)C1=O,1,354*,-1,-2,-3
COc1ccc(CCNC(=O)c2cc3c(=O)n4ccccc4nc3n(CC3CCCO3)c2=N)cc1OC (centres undefined),3,8,-9,3,3
CC(=O)c1sc(=S)n(Cc2ccccc2)c1C,1,-1,0,-1,25
CCCCCCCCN1C(=O)[C@H](CC(=O)NCC2CCCCC2)C[C@@]2(C(=O)OCC)CCCC=C12,.,.,20,.,.
CCOc1ncccc1C(=O)OC(C)C(=O)Nc1ccc(Cl)cn1 (centres undefined),.,9,0,3,8
C[C@@H]1CCN(C2CC2)S(=O)(=O)c2c(cccc2N2CC[C@H](O)C2)O1,.,.,-5,.,.
CC(=O)C1(C(=O)NCc2ccccc2)CC(c2ccccc2C(F)(F)F)=NO1 (centres undefined),.,.,-2,.,.
Cc1ccc(N=Cc2nc(-c3ccc(C)cc3)oc2O)cc1,.,-10,5,4,6
O=C(O)c1cccc(N2C(=O)/C(=C/c3ccc(SCc4ccc(Cl)cc4)o3)SC2=S)c1,.,574*,6,1,-6
COc1ccccc1/C=C/C(=O)Nc1cccnc1,-6,5,-7,2,35*
SMILES,Mtb betalactam,MazF activator,CCHFV vOTU inh,Mtb FBA inh,GDH-TPI counter
N=c1n(CC(=O)c2ccc([N+](=O)[O-])cc2)c2ccccc2n1Cc1ccccc1,?,329*,-15,1,3
COc1ccccc1N1C(=O)S/C(=C\c2ccc(C)s2)C1=O,2,22,-5,2,34*
Cc1[nH][nH]c(=O)c1N=Nc1ccccc1Cl,5,9,9,4,17
COC(=O)C1=C(C)N(Cc2ccc(C(F)(F)F)cc2)C(=NCc2ccccc2C(F)(F)F)NC1c1cccc(Cl)c1 (centres undefined),.,.,19,.,.
Cc1noc(/C=C/N(C)C)c1S(=O)(=O)N1CCCC(C(=O)Nc2ccc(F)cc2F)C1 (centres undefined),4,3,19,-6,39*
Cn1c(NCCN2CCCC2)nc2cc(-c3ccsc3)sc2c1=O,.,.,-6,2,9
CN(C)c1ccc(N=Cc2nc(-c3ccccc3)oc2O)cc1,33,246*,13,-4,13
CCOc1cc(/C=N/N=C2/NC(=O)C(CC(=O)O)S2)ccc1OCc1ccc(Cl)cc1 (centres undefined),16,6,15,-13,32*
O=C1CCCC2=C1C(c1ccc(O)c(O)c1)c1c(ccc3ncccc13)N2 (centres undefined),-5,18,-8,-2,9
Cc1ccsc1/C=N/NC(=O)c1cc(-c2ccncc2)nc2ccccc12,-7,8,4,-4,43*
Cc1cc(C)c2c(N)c(C(=O)c3ccccc3)oc2n1,-4,0,-9,5,8
